# Source: PubChem
# An excerpt weighted towards active compounds, which were near 4% of everything screened.
# Beta cell apopt: blocks beta cell apoptosis. INS-1E cytokine-induced death, ATP luminescence, 48 h; percent of positive-control rescue, neutral wells zero. 0.8% of 300,000 active. protection from apoptosis, % (concentration not given with the values);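 active means Every replicate reaches about 75%, or at least half do and their mean reaches it too, limit read from the data; inconclusive means At least half of replicates reach the limit but their mean does not; inactive means Under half of replicates reach the limit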;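 further: 0% = cytokine-treated negative control wells and 100% = positive control rescue; higher means more ATP so stronger rescue from cytokine killing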
# CSC inhib: blocks cancer stem cells; inhibition, % at 7.5 µM; cancer stem cell-like cells viability, luminescence; 1.1% of 300,000 active; in the data active means inhibition above about 75%; inconclusive means no clear call, values can overlap the other calls; tested in HMLE shEcad cells
# Shn3 3UTR inh: reduces Shn3 3'UTR luciferase signal in osteoblasts. Clone20 osteoblast Shn3 3'UTR firefly luciferase, 24 h. AID 588674. inhibition, % at 12.5 µM. 0.52% of 360,000 active;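 active means mean inhibition of at least 75% with every replicate also reaching 75%; inconclusive means mean inhibition at least 75% but some replicate below; inactive means mean inhibition below 75%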;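 further: 0% = median of neutral control wells and 100% = pilot-screen positive control compound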
# Mdm2-MdmX inh: disrupts the human Mdm2-MdmX interaction; AID 485346; SaOS-2 split-luciferase Mdm2/MdmX complementation, luminescence; O15151+Q00987; inhibition, % at 8 µM; 3% of 330,000 active;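 active means inhibition of at least 50% at 8 µM in the primary screen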
# Gli-Sufu block: blocks Gli-Sufu signaling in a luciferase reporter. Sufu-KO-LIGHT fibroblasts, Gli luciferase reporter luminescence. inhibition, % at 5 µM. 0.74% of 340,000 active;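 active means inhibition above about 55%, limit read from the data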;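 further: 0% = DMSO-treated cells and 100% = wells with medium but no cells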
# PAX8 inh HTS: inhibitors of PAX8 transcriptional activity in RMG-I cells; RMG-I TPO-luciferase reporter, SteadyGlo, 24 h; inhibition, % at 12.6 µM; 1.2% of 360,000 active;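 active means mean replicate inhibition at least 60% with every replicate also reaching 60%; inconclusive means only one of the two criteria is met; inactive means mean below 60% and not all replicates reaching 60%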;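 further: luciferase light reporting Pax8 driven TPO promoter activity; plate controls were median of neutral control wells for no effect and mitoxantrone controls for full effect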
# Gli antag conf: Gli-SUFU antagonism confirmation, single concentration | 40% of 2,500 active | shares compounds with Gli-Sufu block | Sufu-KO-LIGHT cells, Gli luciferase reporter, luminescence | inhibition, % at 5 µM;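 active means mean inhibition at 5 µM reaching about 45%, limit read from the data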;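 further: plate controls were DMSO-treated cells for no effect and wells lacking cells for full effect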
# SufuKO cytotox: counter-screen for Gli-SUFU antagonists: cytotoxicity | 32% of 2,500 active | cytotoxicity, % at 5 µM | AID 651994 | shares compounds with Gli-Sufu block | Sufu-KO-LIGHT cells cytotoxicity, ATP luminescence;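 active means mean cytotoxicity at 5 µM above about 25%, limit read from the data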;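 further: cells exposed to compound overnight for roughly 16 to 18 hours; plate controls were DMSO wells with cells for no effect and medium without cells for full effect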
# Wnt3a cs: inhibits Wnt3a reporter, counter-screen for Gli-SUFU antagonists; shares compounds with Gli-Sufu block; Wnt-LIGHT cells, Wnt3a-driven luciferase reporter, luminescence; inhibition, % at 6.25 µM; 20% of 2,500 active;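 active means mean inhibition above about 25%, limit read from the data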
# * marks the source's active call; other numbers are inactive results; ? = inconclusive; nt = no result given.
SMILES,Beta cell apopt,CSC inhib,Shn3 3UTR inh,Mdm2-MdmX inh,Gli-Sufu block,PAX8 inh HTS,Gli antag conf,SufuKO cytotox,Wnt3a cs
Cc1ccc(C2C(C#N)=C(N)N(c3cccnc3)C3=C2C(=O)CCC3)s1 (stereo not drawn),0.3,-10.9,4.1,-13.3,60.3*,-14.8,28.9,3.1,-3.7
COc1cc(C2C(C#N)=C(C)NC3=C2C(=O)c2ccccc23)cc(OC)c1OC (stereo not drawn),0.9,-11.5,36.4,12.2,50.0,nt,58.0*,55.3*,14.3
Oc1ccc(/C=N/Nc2ccnc3cc(Cl)ccc23)c(O)c1,21.4,10.1,nt,27.1,1.6,-4.8,nt,nt,nt
COc1cccc(C(=O)Nc2nc(-c3ccncc3)cs2)c1,0.6,12.5,9.2,1.0,29.0,-0.4,nt,nt,nt
COc1cccc(/C=N/NC(=O)c2ccc([N+](=O)[O-])cc2Cl)c1O,88.4*,-2.9,64.5,45.3,64.1*,24.4,28.4,8.8,13.9
O=C(N[C@H]1CC[C@H](CCNC(=O)c2ccccc2F)O[C@@H]1CO)c1ccc2c(c1)OCO2,nt,nt,nt,nt,nt,17.2,nt,nt,nt
CNC[C@@H]1OCCCC[C@@H](C)Oc2ccc(NC(=O)C3CCCCC3)cc2C(=O)N([C@H](C)CO)C[C@@H]1C,nt,nt,nt,nt,nt,-4.5,nt,nt,nt
CC(C)=CCSc1nnc([C@@H](NC(=O)OC(C)(C)C)C(C)C)o1,0.3,-2.2,24.1,10.5,60.0*,-18.5,10.2,25.4*,-32.0
COc1cc(C2C3=C(COC3=O)Oc3cc4c(cc32)OCO4)cc(OC)c1OC(C)=O (stereo not drawn),nt,nt,15.1,nt,62.7*,80.4*,49.9*,63.3*,-2.3
O=C(Nc1cccnc1)c1ccc(-c2ccccc2)cc1,-0.6,15.7,-57.7,-55.7,-20.2,-7.0,nt,nt,nt
Cc1noc(/C=C/c2ccccn2)c1[N+](=O)[O-],2.4,19.3,-53.9,5.9,98.7*,37.4,15.8,28.5*,-17.8
COc1cccc(NC(=O)CCS(=O)(=O)c2ccc3c(c2)oc(=O)n3C)c1,-1.7,3.2,-19.8,-10.1,51.4,4.2,18.1,25.6*,-25.1
CN(C(=O)c1ccc(NC(=O)Cc2cccc(NC(=O)C3CCCN(C(=O)C4CCC4)C3)c2)cc1)C1CCCC1 (stereo not drawn),-2.2,-8.5,3.5,-23.1,57.2*,2.1,17.5,-3.3,-9.2
S=C(Nc1ccc(Cl)cc1)NC1CC2CCCC(C1)N2C1CCCC1 (stereo not drawn),-4.0,45.7,-4.7,-4.2,60.5*,nt,15.2,31.1*,-33.6
Clc1ccccc1CN(Cc1ccccc1)C(c1cccs1)c1nnnn1C1CCCC1 (stereo not drawn),8.7,24.3,23.3,-6.4,7.6,3.3,nt,nt,nt
C/C=C/c1ccc(C2[C@H]3CNC[C@@H]2N3C(=O)Nc2ccc3c(c2)OCO3)cc1 (stereo partly drawn),nt,nt,nt,nt,nt,-15.5,nt,nt,nt
CO[C@H]1CN(C)C(=O)c2ccc(NC(C)=O)cc2OC[C@@H](C)N(Cc2ccccc2F)C[C@H]1C,nt,nt,nt,nt,nt,-7.1,nt,nt,nt
C[C@H](CO)N1C[C@H](C)[C@H](CN(C)C(=O)NC2CCCCC2)Oc2ccc(N(C)C)cc2CC1=O,nt,nt,nt,nt,nt,3.8,nt,nt,nt
O=C1OCC2=C1C(c1ccc(F)cc1)c1cc3c(cc1N2)OCO3 (stereo not drawn),nt,nt,28.0,nt,55.7*,71.7*,57.7*,62.3*,24.8
CN(C)CCCNC(=O)[C@@H]1[C@@H](CO)[C@@H]2Cn3c(ccc(C4=CCCC4)c3=O)[C@H]1N2Cc1cocn1,nt,nt,nt,nt,nt,-3.3,nt,nt,nt
Cc1ccccc1NC(=S)N=Nc1c(O)n(C)c2ccc(S(=O)(=O)N3CCOCC3)cc12,52.7,53.7,45.2,43.5,33.3,45.3,nt,nt,nt
COc1ccc(C(=O)C=Cc2ccc(OCc3ccccc3)c(OC)c2)cc1OC,nt,nt,0.5,nt,nt,-14.2,nt,nt,nt
COc1cc2c(cc1OC)C(COc1ccccc1OC)N(C(=O)c1ccco1)CC2 (stereo not drawn),-12.1,-13.4,-13.5,-25.3,61.6*,2.6,26.2,7.8,5.1
C=CCN1C(=O)/C(=C\c2ccc(Cl)cc2)N=C1SCC(=O)NCCC,-3.1,-4.0,-10.4,9.8,55.9*,nt,16.9,20.3,10.1
